Only some compounds are listed: those with a hit (about 3.2% of all), similar ones and a draw of the others.
TcdB inh = blocks C. difficile toxin B glycohydrolase activity; P18177; TcdB glycohydrolase enzymatic assay, plate reader; inhibition, % at 9.99 µM; 350,000 tested, 0.24% active
PrPC TRFRET = reduces human prion protein on the cell surface. AID 720596. inhibition, % at 13.8 µM. 370,000 tested, 0.43% active. cell surface PrPC, TR-FRET read-out; in the data active means inhibition above about 24%; further: 0% = median of the test wells and 100% = reference compound wells
GDH-TPI counter-1 = inhibits GDH-TPI coupling enzymes, artifact for Mtb FBA screen. GDH-TPI coupled enzyme counterscreen, NADH absorbance. inhibition, % at 4.8 µM. 360,000 tested, 1.2% active. AID 588335; in the data active means inhibition above about 30%;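 further: 0% = DMSO wells and 100% = wells lacking the enzyme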
Yp Topo-I inh = Y. pestis Topo-I inhibition via cleavage products. Y. pestis Topo-I cleavage product accumulation, plate reader. 360,000 tested, 0.064% active. activity, % at 10 µM. AID 504884; in the data active means activity above about 50%, passing the limit was not always enough
FBA Mtb inh = inhibits M. tuberculosis FBA enzyme; purified M. tuberculosis FBA, fluorescence read-out; P9WQA3; 360,000 tested, 2.3% active; AID 588726; inhibition, % at 1 µM; in the data active means inhibition above about 27%;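 further: 0% = vehicle and 100% = reference inhibitor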
Mtb FBA inh conf = confirmation of M. tuberculosis fructose-bisphosphate aldolase inhibitors; shares compounds with FBA Mtb inh; purified M. tuberculosis FBA, fluorescence read-out; inhibition, % at 1 µM; 5,600 tested, 78% active; AID 651616; in the data active means inhibition above about 27%;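 further: 0% = vehicle wells and 100% = reference inhibitor wells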
GDH-TPI counter-2 = GDH-TPI inhibition counter-screen for FBA inhibitors | GDH-TPI coupled enzyme counterscreen, fluorescence | 5,600 tested, 81% active | shares compounds with FBA Mtb inh | inhibition, % at 1 µM | AID 652141
GDH-TPI DR = inhibits GDH-TPI coupling enzymes in dose response; AID 652145; 170 tested, 79% active; shares compounds with FBA Mtb inh; IC50, µM; GDH-TPI coupled enzyme assay, fluorescence, artifact counterscreen; call rule not given here
The depositor's hits bear a star; · = no result shown; + = active, no number. Unless noted, no stated cut-off is given here; in the data, active means inhibition above about 10%; inactive means the rest.

SMILES	TcdB inh	PrPC TRFRET	GDH-TPI counter-1	Yp Topo-I inh	FBA Mtb inh	Mtb FBA inh conf	GDH-TPI counter-2	others
Cc1cc(=O)oc2c(CN(C)Cc3ccccc3)c(O)ccc12	·	-5.2	19.4	1.1	·	·	·
O=C(Nc1ccc2c(c1)OCO2)c1cnc2n(c1=O)CCS2	·	9.2	19.1	6.1	0.2	·	·
C[C@@H]1CN([C@@H](C)CO)C(=O)c2cc(NS(=O)(=O)c3cn(C)cn3)ccc2O[C@H]1CN(C)C(=O)Nc1ccccc1	0.4	·	·	·	·	·	·
NS(=O)(=O)c1ccc(NC=C2C(=O)OC3(CCCCC3)OC2=O)cc1	·	2.1	31.8*	7.4	-1.3	·	·
CCCCC#Cc1ccccc1COC[B-](F)(F)F	-5.8	29.5*	·	·	·	·	·
CN1Cc2c(N3CCOCC3)nc3sc(C#N)c(N)c3c2CC1(C)C	1.0	-5.7	5.7	-8.4	78.4*	13.8	-4.7	GDH-TPI DR=1.84*
CC(c1ccccc1)N1CCn2c(nc3cc(NC(=O)c4cccs4)ccc32)C1 (configuration not stated)	·	-0.7	-1.1	5.9	2.2	·	·
Nc1ccc2c(c1)[nH]c(=O)c1cc(N)ccc12	21.0*	11.6	0.0	-7.3	32.4*	23.5	18.2*
CCCCOc1ncnc2c1[nH]c1ccc(F)cc12	·	16.8	-1.9	3.6	32.5*	189.5*	159.9*
CCCn1c(=NC(=O)c2ccncc2)c(C#N)cc2c(=O)n3cccc(C)c3nc21	·	·	0.0	-4.0	7.0	·	·
Cc1cccc(NC(=O)CNC(=O)COC(=O)C2CC2C)c1C (configuration not stated)	1.3	-4.3	-1.5	5.3	29.6*	1.6	-2.1
COc1ccc(S(=O)(=O)Cc2ccc(C(=O)NCc3ccco3)o2)cc1	-1.1	-6.2	1.0	1.1	-0.3	·	·
COc1ccc(CCn2c(N)c(C(=O)NCc3ccco3)c3nc4ccccc4nc32)cc1	-0.7	4.3	17.5	9.9	85.0*	+	197.8*
CSc1ccc(-c2cc3c(c4c2ccn4C)C2CCC3C2)cc1 (configuration not stated)	1.0	4.5	·	·	20.8	·	·
COc1ccc(/C=C(\NC(=O)c2ccccc2)C(=O)NCc2cccnc2)cc1	-2.3	-3.4	-0.7	-6.8	-0.3	·	·
COc1cccc(NC(=O)c2sc3nc(N4CCOCC4)c4c(c3c2N)CCCC4)c1	0.9	3.0	13.6	-6.4	29.0*	48.3*	45.0*
C[C@H](CO)N1C[C@H](C)[C@H](CN(C)C(=O)Nc2cccc3ccccc23)Oc2ccc(NS(=O)(=O)c3cccs3)cc2C1=O	-1.8	·	·	·	·	·	·
COc1ccc2oc(=O)c(C(=O)NCc3ccco3)cc2c1	1.4	1.2	20.0	-9.3	65.5*	-2.4	-5.0
O=C(C[C@@H]1CC[C@@H]2[C@H](COC[C@H](O)CN2C(=O)Nc2ccc(F)cc2)O1)NC1Cc2ccccc2C1	0.9	·	·	·	·	·	·
CO[C@H]1CC[C@H]2CCN(C)C(=O)CCCN(C)C(=O)c3cccc(C#N)c3OC[C@@H]1O2	-1.1	·	·	·	·	·	·
C[C@@H]1CN([C@@H](C)CO)C(=O)c2cc(NC(=O)NC3CCCCC3)ccc2O[C@@H]1CN(C)S(=O)(=O)c1cn(C)cn1	-0.2	·	·	·	·	·	·
CCN(CC)CCn1c2ccccc2c2cnc(N)c(C#N)c21	·	5.8	5.4	-14.0	28.7*	+	180.0*
CCOC(=O)c1cc(-c2ccc(Cl)cc2)nc2c1c(=O)[nH]c(=O)n2CCOC	0.8	-4.5	6.6	-3.2	53.4*	68.2*	46.2*
Cc1ccc(C=Nc2ccccc2C(N)=O)s1	·	6.2	13.3	2.0	58.4*	59.5*	50.2*
C[C@@H]1CCCCO[C@@H](CN(C)C(=O)c2ccncc2)[C@@H](C)CN([C@H](C)CO)C(=O)c2cc(NS(=O)(=O)c3ccc(F)cc3)ccc2O1	1.0	·	·	·	·	·	·
SMILES	TcdB inh	PrPC TRFRET	GDH-TPI counter-1	Yp Topo-I inh	FBA Mtb inh	Mtb FBA inh conf	GDH-TPI counter-2	others
O=c1c(-c2ccccc2)coc2c(CN3CCCC3)c(O)ccc12	·	6.7	15.5	0.5	82.5*	144.7*	123.1*
c1ccc2c(N3CCCCC3)nc(N3CCOCC3)nc2c1	-3.7	-4.8	12.7	8.8	10.8	·	·
COc1ccc(-c2ccc(C(=O)Nc3ccccc3)c3occc23)c(C)c1	0.9	-1.5	3.6	25.9	-2.0	·	·
Cc1ccccc1Nc1ccc2nonc2c1[N+](=O)[O-]	0.5	-29.6	1.7	0.6	1.1	·	·
COc1ccc(-c2ccc3ccccc3n2)cc1	1.4	9.8	25.6	22.3	82.8*	179.8*	138.9*
C=CCC(=O)N1CCCC(CCC(=O)NCc2ccccc2F)C1 (configuration not stated)	0.2	3.9	-2.5	1.3	33.4*	46.4*	46.5*
O=C1NC(=O)c2cc(NC(=O)C3CCCO3)ccc21 (configuration not stated)	·	-3.4	5.8	7.3	37.7*	10.8	0.5	GDH-TPI DR=4.23*
[O-]/C(=C(\C(=S)Nc1cccc2ccccc12)[n+]1cccc(CO)c1)c1ccc(Cl)s1	2.0	-10.1	3.1	-13.6	31.1*	151.0*	129.0*
Cc1ccc(-c2cc3nc(-c4ccccc4)cc(N4CCC5(CC4)OCCO5)n3n2)cc1	·	-5.4	16.0	-5.7	33.1*	+	+
C[C@@H]1C[C@@H]2OC(=O)[C@]3(C)[C@H]2[C@@H](OC3(C)O)[C@]2(C)C(=O)C=C[C@H]12 (some centres not stated)	-4.9	0.7	7.0	2.5	0.9	·	·
COc1cccc(-c2ccc([C@@H]3[C@@H](CO)N4CCCCN(S(=O)(=O)c5cn(C)cn5)C[C@@H]34)cc2)c1	-0.4	·	·	·	·	·	·
O=C(C[C@@H]1C[C@@H]2c3cc(NC(=O)c4cccnc4)ccc3O[C@@H]2[C@H](CO)O1)NCC1CC1	-0.9	·	·	·	·	·	·
CCc1cc(=O)oc2cc(C)cc(OCC(=O)NC3CCN(Cc4ccccc4)CC3)c12	0.4	0.7	14.7	12.7	40.5*	0.6	3.4
Cc1ccc(C2NC(=O)NC3=C2CCc2ccccc23)cc1 (configuration not stated)	·	5.4	5.3	18.8	34.6*	61.2*	55.1*
Cc1c(CC(=O)NCC(=O)O)c(=O)oc2cc3oc4c(c3cc12)CCCC4	0.4	1.0	4.8	-1.3	3.0	·	·
COc1ccc(NC(=O)C2CC2)cc1-n1cnnn1	·	4.9	6.4	3.3	0.4	·	·
O=C(NCc1ccco1)c1cccc(-c2ccc3nccn3c2)c1	0.5	-6.9	4.9	1.5	-0.1	·	·
C[C@H](CO)N1C[C@H](C)[C@H](CN(C)C(=O)C2CCC2)Oc2ncc(-c3ccccc3F)cc2C1=O	-0.8	·	·	·	·	·	·
CCc1cc(=O)oc2cc(C)cc(OCC(=O)C(C)(C)C)c12	-0.7	-5.9	14.2	8.4	65.3*	126.2*	105.5*
COCCn1c(/C=C/c2ccccc2)nc2ccccc21	6.9	-7.8	29.6	-6.9	53.1*	6.7	-2.6
C[C@@H]1CN([C@@H](C)CO)C(=O)c2cccc(NC(=O)c3ccc(-c4nccs4)cc3)c2O[C@H]1CN(C)C	-0.2	·	·	·	·	·	·
CN1CCN(NC(=O)c2cc(-c3ccc(Br)s3)nc3ccccc23)CC1	1.1	8.9	18.7	-21.2	12.3	·	·
Cc1csc2nc(=O)c3ccccc3n12	·	2.7	5.3	1.3	49.3*	+	174.6*

High-throughput results as filed in PubChem BioAssay.
